In PubChem BioAssay (EPA / NIEHS):
Active and inactive are the calls of the source. How the source made its calls: active means hit-call score of the fitted dose curve at least 0.9, where 1 is the maximum; inactive means score below 0.9.

Tests used:
[1] = ATG_GLI_CIS: Attagene CIS-FACTORIAL HepG2 Assay for human Zinc Finger Protein GLI1 (AID 2282945); conditions: HepG2, Attagene cis-factorial reporter mRNA, GLI element; actives raise or lower the signal
In short: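 Bidirectional curve fits relative to DMSO, using reporter mRNA levels from RT-PCR plus capillary electrophoresis. Cells were HepG2 transiently carrying cis-regulated reporter constructs, harvested 24 h after dosing.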

[2] = biological target: Bile acid receptor (Homo sapiens) (UniProt Q96RI1); experiment: ATG_IR1_CIS: Attagene CIS-FACTORIAL HepG2 Assay for human Nuclear Receptor Subfamily 1 Group H Member 4 (NR1H4), IR1 submotif (AID 2282946); conditions: IR1 reporter transcription, actives raise or lower the signal
Bile acid receptor (Homo sapiens), sequence (Q96RI1 whole entry, looked up, the tested form may be a part): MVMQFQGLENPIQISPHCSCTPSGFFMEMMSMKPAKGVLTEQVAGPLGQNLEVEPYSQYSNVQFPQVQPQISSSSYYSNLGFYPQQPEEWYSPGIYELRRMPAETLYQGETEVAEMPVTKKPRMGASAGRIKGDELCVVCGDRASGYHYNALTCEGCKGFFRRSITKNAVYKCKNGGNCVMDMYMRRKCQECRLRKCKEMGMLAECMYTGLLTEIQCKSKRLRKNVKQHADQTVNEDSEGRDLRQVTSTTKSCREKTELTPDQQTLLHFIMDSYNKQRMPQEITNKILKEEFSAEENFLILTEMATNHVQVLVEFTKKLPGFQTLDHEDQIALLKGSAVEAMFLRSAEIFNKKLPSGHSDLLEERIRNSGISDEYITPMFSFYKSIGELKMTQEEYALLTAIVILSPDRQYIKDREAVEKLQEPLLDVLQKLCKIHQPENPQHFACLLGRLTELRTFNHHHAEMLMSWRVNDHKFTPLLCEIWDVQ
In short: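 Cells (human HepG2) carry transiently transfected cis-promoter reporter transcription units. Compounds are incubated 24 h, total RNA is reverse-transcribed and amplified, and labelled fragments are resolved by capillary electrophoresis. Curves use DMSO as baseline.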

[3] = ATG_GRE_CIS: Attagene CIS-FACTORIAL HepG2 Assay for human Glucocorticoid Response Elements (GRE) (AID 2282947); conditions: HepG2 GRE cis-reporter, Attagene multiplex mRNA; actives raise or lower the signal
In short: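 Transient MRTU transfection of human HepG2 liver cells; cis-regulated reporters report endogenous factors. 24 h dosing → RNA isolation → RT-PCR → 6-FAM primer extension → HpaI cut → CE fragment analysis. Bidirectional fit, DMSO negative control.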

[4] = ATG_ISRE_CIS: Attagene CIS-FACTORIAL HepG2 Assay for human Interferon Regulatory Factor 1 (IRF1) binding to an Interferon-Stimulated Response Element (ISRE) (AID 2282948); conditions: HepG2 ISRE cis-reporter (Attagene), mRNA transcription readout; actives raise or lower the signal
In short: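 HepG2 cells transiently transfected with multiplexed cis-promoter reporter units; after 24 h compound exposure, reporter mRNA quantified by RT-PCR, FAM labelling, HpaI digestion and capillary electrophoresis. Bidirectional fit versus DMSO baseline.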

[5] = ATG_M_32_CIS: Attagene CIS-FACTORIAL HepG2 Assay for M32 Transcription Factor (Internal Marker) (AID 2282949); conditions: HepG2 Attagene cis-factorial M32 reporter, mRNA; actives raise or lower the signal;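 further: background control marker of the multiplexed CIS panel rather than a real target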
In short: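 Fluorescent capillary electrophoresis peaks of HpaI-digested, FAM-labelled RT-PCR reporter products give the signal. Source: transiently transfected human liver HepG2 cells, 24 h after chemical dosing; bidirectional fitting against DMSO.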

[6] = ATG_M_06_CIS: Attagene CIS-FACTORIAL HepG2 Assay for M06 Transcription Factor (Internal Marker) (AID 2282950); conditions: HepG2 Attagene CIS-FACTORIAL M06 internal marker reporter; actives raise or lower the signal
In short: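 Cells (HepG2, transiently carrying cis-driven reporter units) receive chemical for 24 h before RNA isolation. Reporter cDNA is PCR-amplified, FAM-labelled by primer extension, HpaI-digested and sized on a capillary analyser.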

[7] = biological target: Hepatocyte nuclear factor 6 (Homo sapiens) (UniProt Q9UBC0); experiment: ATG_HNF6_CIS: Attagene CIS-FACTORIAL HepG2 Assay for human Hepatocyte Nuclear Factor 6 (HNF6) (AID 2282952); conditions: HepG2 Attagene cis-factorial HNF6 reporter transcription; actives raise or lower the signal
Hepatocyte nuclear factor 6 (Homo sapiens), sequence (Q9UBC0 whole entry, looked up): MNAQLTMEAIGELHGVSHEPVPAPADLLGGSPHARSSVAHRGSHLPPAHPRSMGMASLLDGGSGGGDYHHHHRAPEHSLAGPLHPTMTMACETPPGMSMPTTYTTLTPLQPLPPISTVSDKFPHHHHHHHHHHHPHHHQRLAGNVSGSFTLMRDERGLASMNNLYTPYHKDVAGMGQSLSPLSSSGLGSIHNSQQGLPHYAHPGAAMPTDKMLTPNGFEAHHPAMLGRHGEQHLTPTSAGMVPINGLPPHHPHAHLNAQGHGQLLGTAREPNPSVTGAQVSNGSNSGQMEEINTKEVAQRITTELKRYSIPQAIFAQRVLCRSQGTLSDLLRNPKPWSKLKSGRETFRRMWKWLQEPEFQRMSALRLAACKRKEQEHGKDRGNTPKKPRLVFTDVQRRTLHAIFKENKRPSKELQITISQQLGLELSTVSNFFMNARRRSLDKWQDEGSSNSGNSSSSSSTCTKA
In short: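 Cells are HepG2 carrying transiently transfected cis-promoter reporter units. Treatment lasts 24 h, after which reporter transcripts are reverse-transcribed, amplified, FAM-labelled and sized by capillary electrophoresis. DMSO serves as baseline.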

[8] = biological target: Heat shock factor protein 1 (Homo sapiens) (UniProt Q00613); experiment: ATG_HSE_CIS: Attagene CIS-FACTORIAL HepG2 Assay for human Heat Shock Transcription Factor 1 (HSE) (AID 2282953); conditions: HepG2 HSE cis-reporter, Attagene RNA transcription; actives raise or lower the signal
Heat shock factor protein 1 (Homo sapiens), sequence (Q00613 whole entry, looked up): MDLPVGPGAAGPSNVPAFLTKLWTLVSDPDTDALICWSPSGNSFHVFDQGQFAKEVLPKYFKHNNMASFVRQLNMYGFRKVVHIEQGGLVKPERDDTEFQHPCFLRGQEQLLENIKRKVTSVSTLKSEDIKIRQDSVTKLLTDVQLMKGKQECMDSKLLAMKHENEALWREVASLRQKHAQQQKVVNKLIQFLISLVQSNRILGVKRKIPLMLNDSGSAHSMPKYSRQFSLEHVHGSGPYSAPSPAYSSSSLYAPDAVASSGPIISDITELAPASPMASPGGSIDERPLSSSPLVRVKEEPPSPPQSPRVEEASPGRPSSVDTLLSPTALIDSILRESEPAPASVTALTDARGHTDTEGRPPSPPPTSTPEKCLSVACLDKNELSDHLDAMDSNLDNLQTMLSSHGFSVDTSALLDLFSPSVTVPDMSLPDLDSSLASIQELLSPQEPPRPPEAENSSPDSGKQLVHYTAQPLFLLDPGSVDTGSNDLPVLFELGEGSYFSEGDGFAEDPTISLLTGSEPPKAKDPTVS
In short: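 Liver-derived HepG2 cells carry transiently introduced multiple reporter units governed by cis promoters. Reporter RNA measured 24 h post-dose through reverse transcription, PCR amplification, fluorescent labelling and capillary electrophoresis, normalised to DMSO.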

[9] = ATG_PBREM_CIS: Attagene CIS-FACTORIAL HepG2 Assay for human Phenobarbital-responsive Enhancer Module (PBREM) (AID 2282955); conditions: HepG2 PBREM cis-reporter, Attagene multiplexed transcription; actives raise or lower the signal
In short: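 Multiplexed cis-reporter readout in human hepatoma HepG2 cells; PBREM-regulated transcript quantified after 24 h exposure by fluorescent RT-PCR fragment analysis. Signal changes up or down fitted relative to DMSO.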

[10] = biological target: Paired box protein Pax-6 (Homo sapiens) (UniProt P26367); experiment: ATG_Pax6_CIS: Attagene CIS-FACTORIAL HepG2 Assay for human Paired Box 6 (PAX6) (AID 2282956); conditions: HepG2 CIS-FACTORIAL PAX6 reporter transcription, RNA readout; actives raise or lower the signal
Paired box protein Pax-6 (Homo sapiens), sequence (P26367 whole entry, looked up): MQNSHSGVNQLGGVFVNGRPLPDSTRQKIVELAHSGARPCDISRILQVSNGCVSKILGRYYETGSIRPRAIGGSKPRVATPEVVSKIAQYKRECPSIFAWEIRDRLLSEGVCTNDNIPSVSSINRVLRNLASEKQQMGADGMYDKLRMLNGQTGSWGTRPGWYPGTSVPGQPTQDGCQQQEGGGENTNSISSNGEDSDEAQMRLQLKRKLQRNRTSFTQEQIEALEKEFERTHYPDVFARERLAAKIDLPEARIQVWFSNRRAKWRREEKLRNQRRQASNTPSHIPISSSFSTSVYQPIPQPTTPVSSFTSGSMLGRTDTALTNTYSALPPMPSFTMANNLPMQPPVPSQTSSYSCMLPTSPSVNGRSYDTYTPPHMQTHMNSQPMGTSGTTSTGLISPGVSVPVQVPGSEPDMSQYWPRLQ
In short: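 HepG2 cells transiently transfected with multiplexed cis-promoter reporter units (endogenous TF activity) were dosed for 24 h. Reporter mRNA was quantified by RT-PCR, 6-FAM labeling, HpaI digestion and capillary electrophoresis; bidirectional fitting versus DMSO baseline.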

[11] = ATG_PXRE_CIS: Attagene CIS-FACTORIAL HepG2 Assay for human Pregnane X Receptor Element (PXRE) (AID 2282957); conditions: HepG2 Attagene CIS-FACTORIAL PXRE reporter, mRNA; actives raise or lower the signal
In short: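 Multiplexed cis-reporter assay in transiently transfected human HepG2 cells; 24 h chemical exposure. Reporter transcripts quantified by RT-PCR with fluorescent labeling and capillary electrophoresis.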

[12] = ATG_PPRE_CIS: Attagene CIS-FACTORIAL HepG2 Assay for human Peroxisome Proliferator-activated Response Element (PPRE) (AID 2282958); conditions: HepG2 PPRE cis-element reporter, Attagene transcription factor profiling; actives raise or lower the signal
In short: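 DMSO served as negative control and baseline for bidirectional curve fitting. Signal came from PPRE-regulated reporter mRNA in HepG2 cells, measured 24 h post-dosing by RT-PCR, 6-FAM primer extension and capillary electrophoresis.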

[13] = ATG_RORE_CIS: Attagene CIS-FACTORIAL HepG2 Assay for human RAR-related Orphan Receptor Element (RORE) (AID 2282959); conditions: HepG2 Attagene cis-factorial RORE reporter, mRNA; actives raise or lower the signal
In short: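 Transfect HepG2 with MRTUs; treat 24 h; extract RNA; RT with oligo(dT); PCR with reporter-specific primers; 6-FAM primer extension; HpaI digest 2 h at 37 C; capillary electrophoresis. Fit vs DMSO, bidirectional.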

[14] = ATG_Sox_CIS: Attagene CIS-FACTORIAL HepG2 Assay for human SRY-box transcription factor (SOX) (AID 2282960); conditions: HepG2 Attagene cis-factorial SOX reporter, mRNA; actives raise or lower the signal
In short: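 Fluorescence-labelled cDNA fragments from reporter transcripts, sized by CE, give the signal. Cells: HepG2, transiently transfected with cis-regulated reporter units. Exposure 24 h; DMSO negative control; bidirectional curve fitting.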

[15] = biological target: Transcription factor Sp1 (Homo sapiens) (UniProt P08047); experiment: ATG_Sp1_CIS: Attagene CIS-FACTORIAL HepG2 Assay for human Specificity Protein 1 (Sp1) (AID 2282961); conditions: HepG2 Sp1 cis-reporter transcription, actives raise or lower the signal
Transcription factor Sp1 (Homo sapiens), sequence (P08047 whole entry, looked up): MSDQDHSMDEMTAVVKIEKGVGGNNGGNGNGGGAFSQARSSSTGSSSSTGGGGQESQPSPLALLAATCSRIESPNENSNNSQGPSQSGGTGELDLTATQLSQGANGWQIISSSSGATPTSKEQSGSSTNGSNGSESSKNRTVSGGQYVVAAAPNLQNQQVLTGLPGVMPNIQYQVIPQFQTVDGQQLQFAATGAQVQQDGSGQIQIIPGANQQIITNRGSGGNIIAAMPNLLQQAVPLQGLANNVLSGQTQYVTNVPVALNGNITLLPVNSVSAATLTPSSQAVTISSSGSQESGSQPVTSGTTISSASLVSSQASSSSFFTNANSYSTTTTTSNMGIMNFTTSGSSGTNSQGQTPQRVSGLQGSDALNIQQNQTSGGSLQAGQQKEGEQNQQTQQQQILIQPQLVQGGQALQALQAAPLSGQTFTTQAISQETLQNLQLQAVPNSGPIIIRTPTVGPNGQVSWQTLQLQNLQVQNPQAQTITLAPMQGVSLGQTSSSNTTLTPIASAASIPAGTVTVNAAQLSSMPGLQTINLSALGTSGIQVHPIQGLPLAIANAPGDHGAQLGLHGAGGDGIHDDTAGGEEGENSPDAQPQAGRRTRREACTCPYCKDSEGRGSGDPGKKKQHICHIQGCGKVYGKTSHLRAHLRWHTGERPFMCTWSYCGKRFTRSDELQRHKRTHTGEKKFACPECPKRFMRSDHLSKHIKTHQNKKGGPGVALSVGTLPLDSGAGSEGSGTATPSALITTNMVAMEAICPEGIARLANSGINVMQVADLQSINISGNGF
In short: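 Chemicals are dosed onto HepG2 cells transfected with multiple cis-promoter reporter constructs, and after 24 h reporter RNA is reverse-transcribed, PCR-amplified and resolved by capillary electrophoresis for fluorescence quantitation; activity is scored up or down against DMSO.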

[16] = ATG_SREBP_CIS: Attagene CIS-FACTORIAL HepG2 Assay for human Sterol Regulatory Element Binding (SREBP) (AID 2282962); conditions: HepG2 Attagene cis-factorial SREBP reporter, mRNA; actives raise or lower the signal
In short: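 HepG2 cells transiently transfected with multiplexed cis-element reporter units report endogenous transcription factor activity. After 24 h of chemical exposure, reporter mRNA was quantified by RT-PCR, 6-FAM labelling, HpaI digestion and capillary electrophoresis; bidirectional fits used DMSO as baseline.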

[17] = biological target: Signal transducer and activator of transcription 3 (Homo sapiens) (UniProt P40763); experiment: ATG_STAT3_CIS: Attagene CIS-FACTORIAL HepG2 Assay for human Signal Transducer and Activator of Transcription 3 (STAT3) (AID 2282963); conditions: HepG2, Attagene cis-factorial STAT3 reporter transcription; actives raise or lower the signal
Signal transducer and activator of transcription 3 (Homo sapiens), sequence (P40763 whole entry, looked up): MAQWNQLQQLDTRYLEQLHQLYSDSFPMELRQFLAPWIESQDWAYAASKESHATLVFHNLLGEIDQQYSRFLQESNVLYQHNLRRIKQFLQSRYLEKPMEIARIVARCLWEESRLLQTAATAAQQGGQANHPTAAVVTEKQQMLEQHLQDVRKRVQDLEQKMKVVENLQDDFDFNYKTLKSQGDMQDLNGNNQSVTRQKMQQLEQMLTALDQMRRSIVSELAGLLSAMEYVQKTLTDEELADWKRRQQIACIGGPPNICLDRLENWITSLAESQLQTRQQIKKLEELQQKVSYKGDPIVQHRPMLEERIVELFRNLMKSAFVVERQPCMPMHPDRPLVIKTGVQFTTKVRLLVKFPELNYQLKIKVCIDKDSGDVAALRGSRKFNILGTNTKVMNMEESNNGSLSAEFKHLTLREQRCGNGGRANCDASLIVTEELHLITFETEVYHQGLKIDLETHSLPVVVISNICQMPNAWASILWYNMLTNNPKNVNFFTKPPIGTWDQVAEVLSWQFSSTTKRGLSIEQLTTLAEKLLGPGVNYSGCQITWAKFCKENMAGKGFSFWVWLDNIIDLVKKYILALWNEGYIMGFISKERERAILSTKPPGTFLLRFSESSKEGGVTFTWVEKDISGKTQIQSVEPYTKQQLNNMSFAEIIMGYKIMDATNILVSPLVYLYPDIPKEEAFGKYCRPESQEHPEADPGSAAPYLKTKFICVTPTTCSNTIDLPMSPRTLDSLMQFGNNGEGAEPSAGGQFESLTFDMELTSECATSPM
In short: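 Endogenous STAT3-responsive cis-element activity was read in transiently transfected HepG2 cells after 24 h treatment. Reporter transcripts were quantified via RT-PCR and capillary electrophoresis, with DMSO as negative control and bidirectional curve fitting.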

[18] = ATG_TA_CIS: Attagene CIS-FACTORIAL HepG2 Assay for human TA Basal Promoter (AID 2282964); conditions: HepG2 Attagene CIS-factorial TA basal promoter reporter; actives raise or lower the signal
In short: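 Background internal-marker endpoint from a 52-component HepG2 cis-reporter panel. Cells treated 24 h; reporter transcripts quantified via RT-PCR and CE fluorescence against DMSO baseline.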

[19] = biological target: Hypoxia-inducible factor 1-alpha (Homo sapiens) (UniProt Q16665); experiment: ATG_HIF1a_CIS: Attagene CIS-FACTORIAL HepG2 Assay for human Hypoxia Inducible Factor 1 (HIF1A) (AID 2282951); conditions: HepG2 Attagene cis-factorial HIF1a reporter transcription; actives raise or lower the signal
Hypoxia-inducible factor 1-alpha (Homo sapiens), sequence (Q16665 whole entry, looked up): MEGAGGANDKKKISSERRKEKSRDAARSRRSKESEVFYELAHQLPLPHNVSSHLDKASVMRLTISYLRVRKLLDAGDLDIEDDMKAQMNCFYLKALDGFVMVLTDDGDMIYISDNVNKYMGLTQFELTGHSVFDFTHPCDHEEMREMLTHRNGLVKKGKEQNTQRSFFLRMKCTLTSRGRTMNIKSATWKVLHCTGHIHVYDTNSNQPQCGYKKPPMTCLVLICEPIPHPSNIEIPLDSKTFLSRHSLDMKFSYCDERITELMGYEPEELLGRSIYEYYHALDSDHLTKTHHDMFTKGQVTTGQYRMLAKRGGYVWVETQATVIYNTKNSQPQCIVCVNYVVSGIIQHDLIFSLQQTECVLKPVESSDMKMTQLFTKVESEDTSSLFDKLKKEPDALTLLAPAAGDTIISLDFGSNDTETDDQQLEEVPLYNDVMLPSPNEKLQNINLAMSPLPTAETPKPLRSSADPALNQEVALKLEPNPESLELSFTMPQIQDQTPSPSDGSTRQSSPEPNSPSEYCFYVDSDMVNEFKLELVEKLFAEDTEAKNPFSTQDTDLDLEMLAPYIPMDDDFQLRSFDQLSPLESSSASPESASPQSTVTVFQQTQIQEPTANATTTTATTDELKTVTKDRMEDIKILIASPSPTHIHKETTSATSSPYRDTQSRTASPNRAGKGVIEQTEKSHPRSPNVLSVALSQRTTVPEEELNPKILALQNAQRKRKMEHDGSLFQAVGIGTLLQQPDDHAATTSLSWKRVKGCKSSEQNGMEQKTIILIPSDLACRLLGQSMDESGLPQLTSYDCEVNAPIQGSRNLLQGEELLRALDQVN
In short: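 Cis-element reporter constructs were transiently transfected into HepG2 cells, which were treated for 24 h; reporter RNA was reverse-transcribed, amplified, labelled and resolved by capillary electrophoresis.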

[20] = ATG_MRE_CIS: Attagene CIS-FACTORIAL HepG2 Assay for human Metal Responsive Element (MRE) (AID 2282954); conditions: HepG2 MRE cis-reporter transcription, Attagene multiplex; actives raise or lower the signal
In short: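 Transient MRTU transfection of HepG2 (FuGene 6); 24 h dosing; total RNA → oligo(dT) RT, PCR, 6-FAM primer extension, HpaI cut, CE. Bidirectional fit vs DMSO.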

Measured: AC50

CCN=c1cc2oc3cc(NCC)c(C)cc3c(-c3ccccc3C(=O)OCC)c-2cc1C
inactive: [3] | [5] | [6] | [7] | [9] | [11] | [13] | [17]
active: [1] 16.3 µM | [2] 16.5 µM | [4] 8.05 µM | [8] 17 µM | [10] 8.69 µM | [12] 17 µM | [14] 15.9 µM | [15] 9.7 µM | [16] 15.5 µM | [18] 11.1 µM

CCOCN(C(=O)CS(=O)(=O)O)c1c(C)cccc1CC
active: [11] 42 µM
not listed: [4] | [10] | [18]
inactive: all other assays above

Nc1cccnc1N
not listed: [1] | [18]
inactive: all other assays above

Oc1ccc(C2(c3ccc(O)c(C4CCCCC4)c3)CCCCC2)cc1C1CCCCC1
active: [3] 33.4 µM | [8] 8.18 µM | [20] 11.1 µM | [9] 8.53 µM | [10] 14.4 µM | [11] 0.175 µM | [14] 7.42 µM | [16] 27 µM | [17] 62.4 µM
inactive: [1] | [2] | [5] | [6] | [7] | [12] | [13] | [15] | [18]

O=C1C=CC(=O)N1c1ccc(Cc2ccc(N3C(=O)C=CC3=O)cc2)cc1
active: [19] 46.9 µM | [7] 50.7 µM | [8] 55.2 µM | [10] 33.4 µM | [11] 26.7 µM | [12] 57.2 µM | [15] 48.4 µM
not listed: [4] | [18] | [20]
inactive: all other assays above

N#Cc1ccccc1O
not listed: [4] | [20]
inactive: all other assays above

CC(C)(C)c1cc(CCC(=O)OCC(COC(=O)CCc2cc(C(C)(C)C)c(O)c(C(C)(C)C)c2)(COC(=O)CCc2cc(C(C)(C)C)c(O)c(C(C)(C)C)c2)COC(=O)CCc2cc(C(C)(C)C)c(O)c(C(C)(C)C)c2)cc(C(C)(C)C)c1O
active: [11] 21.3 µM
not listed: [4] | [20]
inactive: all other assays above

O=C(Cl)C(F)(F)C(F)(F)C(F)(F)C(F)(F)C(F)(F)C(F)(F)F
active: [12] 60.3 µM
not listed: [4] | [10] | [19] | [20]
inactive: all other assays above

Oc1ccc2c(c1)CCC2
not listed: [4] | [20]
inactive: all other assays above
